Assay results as given in paper PMC5700166.

Columns and labels:
Test in all cases: protein-binding microarray (PBM); PBM: ~300 nM protein, 6 mM HEPES pH 7.8, 80 mM KCl, 0.5 mM EDTA, 0.5 mM EGTA, 6% glycerol, 35 ng/ul poly-dIdC, 1% milk, 1 h, room temperature; Ap Aiptasia and Nv Nematostella (sea anemones) / Co Capsaspora / Aq Amphimedon (sponge) / Dm Drosophila / Hu human; RHD is the Rel homology domain; high values mean tight binding
Conditions in all cases: dsDNA, one strand shown
GST-Ap-NF-kB RHD = molecular target: T1, GST-Ap-NF-kB RHD (Exaiptasia pallida (Aiptasia), UniProt A0A913YAJ5 2-422)
T1 sequence: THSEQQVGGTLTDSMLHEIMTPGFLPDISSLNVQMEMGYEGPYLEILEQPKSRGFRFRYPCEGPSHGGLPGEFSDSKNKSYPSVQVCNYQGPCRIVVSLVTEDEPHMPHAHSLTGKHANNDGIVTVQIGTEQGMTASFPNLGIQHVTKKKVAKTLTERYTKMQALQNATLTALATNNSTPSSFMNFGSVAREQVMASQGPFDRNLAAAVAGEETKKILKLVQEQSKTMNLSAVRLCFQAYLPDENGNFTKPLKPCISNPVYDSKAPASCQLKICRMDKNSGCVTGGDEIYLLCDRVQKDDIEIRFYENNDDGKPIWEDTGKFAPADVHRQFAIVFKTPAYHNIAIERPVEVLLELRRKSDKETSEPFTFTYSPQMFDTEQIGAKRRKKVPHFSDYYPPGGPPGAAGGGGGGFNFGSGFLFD

[1] = molecular target: T2, GST-Nv-NF-kB (Cys allele) (Nematostella vectensis, UniProt E5G601 2-411)
T2 sequence: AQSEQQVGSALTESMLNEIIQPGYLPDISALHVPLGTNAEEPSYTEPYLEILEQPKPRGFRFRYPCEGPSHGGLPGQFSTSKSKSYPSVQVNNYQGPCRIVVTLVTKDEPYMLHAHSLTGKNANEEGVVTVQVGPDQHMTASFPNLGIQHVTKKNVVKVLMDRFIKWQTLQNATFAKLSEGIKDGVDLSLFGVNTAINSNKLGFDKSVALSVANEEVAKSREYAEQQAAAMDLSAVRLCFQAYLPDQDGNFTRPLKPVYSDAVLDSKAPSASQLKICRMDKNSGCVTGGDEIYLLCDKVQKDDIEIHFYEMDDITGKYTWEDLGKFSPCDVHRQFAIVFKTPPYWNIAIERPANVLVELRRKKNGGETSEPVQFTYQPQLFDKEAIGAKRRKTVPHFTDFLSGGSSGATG

GST-Co-NF-kB = molecular target: T3, GST-Co-NF-kB (Capsaspora owczarzaki, UniProt F1ARL5 200-546)
T3 sequence: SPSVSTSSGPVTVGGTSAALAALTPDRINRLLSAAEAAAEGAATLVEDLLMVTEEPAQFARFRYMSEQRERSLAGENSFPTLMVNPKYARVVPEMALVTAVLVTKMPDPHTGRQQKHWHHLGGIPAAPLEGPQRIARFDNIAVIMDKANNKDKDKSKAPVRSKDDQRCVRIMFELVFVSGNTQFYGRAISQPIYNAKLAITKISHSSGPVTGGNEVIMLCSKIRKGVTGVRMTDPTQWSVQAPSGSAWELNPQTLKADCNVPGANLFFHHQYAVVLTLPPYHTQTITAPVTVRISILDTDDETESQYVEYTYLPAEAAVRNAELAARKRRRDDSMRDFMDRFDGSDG

GST-Dm-Relish = molecular target: T4, GST-Dm-Relish (Drosophila melanogaster, UniProt Q94527 99-473)
T4 sequence: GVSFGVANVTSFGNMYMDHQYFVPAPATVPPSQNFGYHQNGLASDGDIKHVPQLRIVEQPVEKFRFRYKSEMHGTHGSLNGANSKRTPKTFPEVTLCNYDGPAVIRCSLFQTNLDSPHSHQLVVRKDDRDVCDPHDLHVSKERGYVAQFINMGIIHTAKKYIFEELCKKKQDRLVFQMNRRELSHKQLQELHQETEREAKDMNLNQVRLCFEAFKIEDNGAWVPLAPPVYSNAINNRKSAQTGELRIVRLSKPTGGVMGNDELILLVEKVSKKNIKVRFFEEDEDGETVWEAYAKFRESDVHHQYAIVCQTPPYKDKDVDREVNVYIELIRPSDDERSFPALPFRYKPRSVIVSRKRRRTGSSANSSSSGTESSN

GST-Aq-NF-kB = molecular target: T5, GST-Aq-NF-kB (Amphimedon queenslandica, UniProt A9Y5G7 2-389)
T5 sequence: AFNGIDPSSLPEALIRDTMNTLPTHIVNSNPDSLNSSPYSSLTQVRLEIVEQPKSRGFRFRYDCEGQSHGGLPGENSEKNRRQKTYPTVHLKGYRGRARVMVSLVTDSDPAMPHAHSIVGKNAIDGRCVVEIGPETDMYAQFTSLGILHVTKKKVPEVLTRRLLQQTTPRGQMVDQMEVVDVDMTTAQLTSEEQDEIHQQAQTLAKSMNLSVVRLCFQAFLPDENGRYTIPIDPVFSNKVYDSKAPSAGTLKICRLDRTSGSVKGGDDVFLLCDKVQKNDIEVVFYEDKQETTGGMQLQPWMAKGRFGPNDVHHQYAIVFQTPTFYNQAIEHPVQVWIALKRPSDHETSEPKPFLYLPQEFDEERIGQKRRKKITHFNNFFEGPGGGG

Sequence | binding signal (GST-Ap-NF-kB RHD) | binding signal [1] | binding signal (GST-Co-NF-kB) | binding signal (GST-Dm-Relish) | binding signal (GST-Aq-NF-kB)
CCGATTAACATCACAAACGGGGCTGATGTTAATCGGGTCTTGATTCGCTTGACGCTGCTG | 1.5 z-score | 2.75 z-score | 1.3 z-score | 1.33 z-score | 3.49 z-score
CCGATTAACATCAGGGGACGCACTGATGTTAATCGGGTCTTGATTCGCTTGACGCTGCTG | 4.45 z-score | 4.2 z-score | 2.19 z-score | 5.79 z-score | 4.68 z-score
CCGATTAACATCACCGCCCCCCCTGATGTTAATCGGGTCTTGATTCGCTTGACGCTGCTG | 3.91 z-score | 4.65 z-score | 3.8 z-score | 4.88 z-score | 4.3 z-score
CCGATTAACATCAAAATAATCCCTGATGTTAATCGGGTCTTGATTCGCTTGACGCTGCTG | 6.46 z-score | 4.62 z-score | 2.45 z-score | 4.15 z-score | 5.15 z-score
CCGATTAACATCAAAGGTCCCCCTGATGTTAATCGGGTCTTGATTCGCTTGACGCTGCTG | 6.07 z-score | 4.14 z-score | 4.7 z-score | 4.42 z-score | 4.58 z-score
CCGATTAACATCAGATTCTCCCCTGATGTTAATCGGGTCTTGATTCGCTTGACGCTGCTG | 5.2 z-score | 5.25 z-score | 6.76 z-score | 1.92 z-score | 4.43 z-score
CCGATTAACATCAGGGGACACCCTGATGTTAATCGGGTCTTGATTCGCTTGACGCTGCTG | 5.89 z-score | 4.47 z-score | 3.91 z-score | 7.15 z-score | 6.52 z-score
CCGATTAACATCAGGGAACCCCATGATGTTAATCGGGTCTTGATTCGCTTGACGCTGCTG | 3.95 z-score | 2.07 z-score | 1.54 z-score | 10.5 z-score | 4.59 z-score
CCGATTAACATCACAGTACCCCCTGATGTTAATCGGGTCTTGATTCGCTTGACGCTGCTG | 5.34 z-score | 2.85 z-score | 3.67 z-score | 1.94 z-score | 2.91 z-score
CCGATTAACATCAACACCCCCCCTGATGTTAATCGGGTCTTGATTCGCTTGACGCTGCTG | 5.32 z-score | 4.06 z-score | 5.33 z-score | 5.81 z-score | 4.43 z-score
CCGATTAACATCAGGGAATCTCATGATGTTAATCGGGTCTTGATTCGCTTGACGCTGCTG | 2.33 z-score | 3.41 z-score | 1.96 z-score | 1.4 z-score | 3.46 z-score
CCGATTAACATCAGGGGGTTAGATGATGTTAATCGGGTCTTGATTCGCTTGACGCTGCTG | 3.78 z-score | 2.99 z-score | 1.94 z-score | 4.34 z-score | 3.58 z-score
CCGATTAACATCAGGGAAACTCATGATGTTAATCGGGTCTTGATTCGCTTGACGCTGCTG | 3.29 z-score | 4.53 z-score | 3.68 z-score | 1.31 z-score | 4.27 z-score
CCGATTAACATCAGAAGATTCCCTGATGTTAATCGGGTCTTGATTCGCTTGACGCTGCTG | 3.38 z-score | 4.85 z-score | 3.43 z-score | 3.48 z-score | 5.19 z-score
CCGATTAACATCAGTAACTCCCTTGATGTTAATCGGGTCTTGATTCGCTTGACGCTGCTG | 2.54 z-score | 2.67 z-score | 1.16 z-score | 2.91 z-score | 3.78 z-score
CCGATTAACATCAGGGGGTGTTATGATGTTAATCGGGTCTTGATTCGCTTGACGCTGCTG | 4.69 z-score | 4.31 z-score | 3.42 z-score | 4.34 z-score | 5.4 z-score
CCGATTAACATCAGAATTCCCGCTGATGTTAATCGGGTCTTGATTCGCTTGACGCTGCTG | 3.59 z-score | 4.74 z-score | 3.87 z-score | 3.89 z-score | 3.98 z-score
CCGATTAACATCAGGACACCCCCTGATGTTAATCGGGTCTTGATTCGCTTGACGCTGCTG | 6.35 z-score | 5.22 z-score | 2.5 z-score | 6.86 z-score | 7.67 z-score
CCGATTAACATCATGGGAAAAAATGATGTTAATCGGGTCTTGATTCGCTTGACGCTGCTG | 1.94 z-score | 3.64 z-score | 4.93 z-score | 1.7 z-score | 2.57 z-score
CCGATTAACATCAAATCACCCCCTGATGTTAATCGGGTCTTGATTCGCTTGACGCTGCTG | 4.73 z-score | 4.59 z-score | 6.61 z-score | 4.37 z-score | 5.32 z-score
CCGATTAACATCAGGGGACGGGATGATGTTAATCGGGTCTTGATTCGCTTGACGCTGCTG | 4.78 z-score | 3.92 z-score | 2.14 z-score | 1.43 z-score | 3.92 z-score
CCGATTAACATCATTCGGGAAAATGATGTTAATCGGGTCTTGATTCGCTTGACGCTGCTG | 1.48 z-score | 3.97 z-score | 3.01 z-score | 1.3 z-score | 2.01 z-score
CCGATTAACATCAAGTTTTCCCATGATGTTAATCGGGTCTTGATTCGCTTGACGCTGCTG | 2.53 z-score | 3.86 z-score | 4.78 z-score | 1.42 z-score | 2.83 z-score
CCGATTAACATCAGGACTTCCCATGATGTTAATCGGGTCTTGATTCGCTTGACGCTGCTG | 3.08 z-score | 2.46 z-score | 1.82 z-score | 7.81 z-score | 4.72 z-score
CCGATTAACATCAAACAACCCCCTGATGTTAATCGGGTCTTGATTCGCTTGACGCTGCTG | 5.66 z-score | 4.5 z-score | 2.66 z-score | 5.24 z-score | 5.17 z-score
CCGATTAACATCAAGGTTTTCCCTGATGTTAATCGGGTCTTGATTCGCTTGACGCTGCTG | 4.36 z-score | 5.34 z-score | 4.71 z-score | 5.1 z-score | 5.65 z-score
CCGATTAACATCAATCCCCCCCGTGATGTTAATCGGGTCTTGATTCGCTTGACGCTGCTG | 6.49 z-score | 4.68 z-score | 7.66 z-score | 6.77 z-score | 5.33 z-score
CCGATTAACATCAGGGGTTTTGATGATGTTAATCGGGTCTTGATTCGCTTGACGCTGCTG | 3.81 z-score | 3.46 z-score | 1.34 z-score | 5.6 z-score | 3.25 z-score
